Results from PubChem BioAssay (NCI).
Values joined by “and” are separate entries in the source; they are usually repeats but may differ in a detail not shown here. Equal entries are not always repeated. This is part of a sample that, as a whole, favours compounds with a hit. Of some 83,000 tested, about 20% had one in any assay.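 For each line, cells grew in 96-well plates with the test compound present at a single concentration for 48 hours.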 Active and inactive are the calls of the source. Rule for the calls: active = growth percent below 10; inactive = the rest.

The compounds below were run on MDA-MB-468 breast (assay: NCI-60 one-dose screen, 48 h (100 = growth as untreated, 0 = no growth, -100 = all killed)). Conditions: 10 µM unless noted.

Compound	growth
CCN(CC)CCNc1ccc(C)c2sc3ccccc3c(=O)c12 (tested in a mixture with another compound)	11.8% (inactive) and 16.9% (inactive)
Cc1c(C(=O)O)c(=O)n(-c2ccccc2)n1C	127% (inactive)
CC1CN(C(C)C)C(=S)N(c2ccccc2)C1=O (stereo not given)	84.3% (inactive)
COc1cc(/C=C/C(=O)c2cccnc2Nc2ccc(F)cc2)cc(OC)c1OC	16.3% (inactive)
C=C[C@]1(C)C=C2C(=O)[C@@]3(O)OC[C@@]4(CCCC(C)(C)C43O)C2(O)C(O)C1 (stereo not given in full)	-18.7% (active)
C=CCS(C)(=O)=O	95.9% (inactive)
COc1cc(OC)c(/C=C/C(=O)c2c(OC)cc(OC)cc2OC)c(OC)c1	14% (inactive)
Cc1cnc(Nc2ccc(OCCN3CCCC3)cc2)nc1Nc1cccc(S(=O)(=O)NC(C)(C)C)c1	-16.6% (active)
CS(=O)(=O)Nc1ccc(OCc2nnc(-c3ccc(Cl)cc3)o2)c(F)c1	86.8% (inactive)
COc1ccccc1/C=N\NC(=S)Nc1ccc(F)cc1	72.9% (inactive)
COc1ccc(Cl)c([N+](=O)[O-])c1	99.9% (inactive)
O=C1C2=C(C(=O)c3ccccc31)C(O)(S(=O)(=O)O)C(O)(S(=O)(=O)O)C1N=CC=CC21 (stereo not given)	18.4% (inactive)
O=C1[C@@H]2Cc3c([nH]c4ccccc34)[C@H](c3c(Cl)cccc3Cl)N2C(=O)CN1C1CCN(CC2CCCCC2)CC1	47.8% (inactive)
C=CCNC(=S)N/C=C(/C(=O)c1ccccc1)c1ccccc1	102% (inactive)
CC1(C)[C@@H](O)CC[C@]2(C)[C@H]3CC[C@@H]4[C@H]5[C@H](C(=O)/C=C\c6ccncc6)CC[C@]5(O)CC[C@@]4(C)[C@]3(C)CC[C@@H]12	17.5% (inactive)
CC1Cc2ccccc2N1NC(=O)c1ccc(Cl)c(S(N)(=O)=O)c1 (stereo not given)	94.8% (inactive)
OCCCc1ccccc1	104% (inactive)
COc1ccc(Cc2nc(C#N)c(N3CCN(c4ccc(F)cc4)CC3)o2)cc1	78% (inactive)
COc1ccc(C(=O)/C=C/c2cc(-c3cc(OC)c(OC)c(OC)c3)n[nH]2)cc1OC	-94.6% (active)
Cc1cc(N2CCN(C)CC2)nc(NCc2cc(Nc3ccnc4cc(Cl)ccc34)ccc2F)n1	-60.4% (active)

Compound	growth
O=C(CSc1ncccc1C(=O)O)Nc1ccc(Oc2ccccc2)cc1	101% (inactive)
C[n+]1c(/C=C\C=C\N2CCCCC2)sc2ccccc21	-17% (active)
O=C(CN1CCOCC1)Nc1ccc(Cn2nnc3c2C(=O)c2nnn(Cc4ccc(NC(=O)CN5CCOCC5)cc4)c2C3=O)cc1	-61.7% (active)
CN(C)CCCN(c1nc(C(Cl)(Cl)Cl)ns1)c1nc(C(Cl)(Cl)Cl)ns1	14.5% (inactive)
N#Cc1cccc(C2C3=C(COC3=O)N(CCO)c3cc4c(cc32)OCO4)c1 (stereo not given)	21% (inactive)
COc1ccc2c3c(c4ccccc4cc13)C(=O)N(CCN(C)CCN)C2=O	-76.5% (active)
Cc1cc(=O)oc2cc(O)cc(O)c12	103% (inactive)
CNc1ccc2c(c1)c1ccccc1n2C	102% (inactive)
COc1cc(C2C=C(C)N=C3SC=NN32)cc(OC)c1OC (stereo not given)	102% (inactive)
O=C(Nc1ccc(Cl)cc1)C1=NCCCCN1	111% (inactive)
O=C1NC(=O)c2cc([N+](=O)[O-])cc3cccc1c23	91% (inactive)
CC/C(=N\N=C(/CC)c1ccc(Br)cc1)c1ccc(Br)cc1	110% (inactive)
O=C(Nc1ccc(Oc2cccc(F)c2)c(Cl)c1)c1cnccn1	0.0833% (active)
Oc1ccccc1-c1nnc(SCc2ccc(O)c3ncccc23)o1	44.4% (inactive)
O=C(Nc1cc(Cl)cc(Cl)c1)Nc1nc2ccc([N+](=O)[O-])cc2s1	-24.1% (active)
CC(=O)c1cc(C(=O)c2ccc3c(c2)Sc2ccccc2N3)n2ccccc12	3.96% (active)
O=c1oc2ccc(I)cc2c(=O)n1-c1ccc(Br)cc1F	-2.16% (active)
CNC(=O)c1cc(Oc2ccc(NC(=O)Nc3ccc(Cl)c(OC(F)(F)F)c3)c(F)c2)ccn1	14.7% (inactive)
COc1ccc(C2NC(=O)Nc3ccccc32)c(OC)c1 (stereo not given)	103% (inactive)
C=CC(=O)N1CC2(CCC(n3nc(-c4ccc(Oc5ccccc5)cc4)c4c(N)ncnc43)CC2)C1	-58.1% (active)
